Results filed as inconclusive are left out. A call without a number means that no potency is given here. Calls of active or inactive are those of the source. Unless noted, the call rests on the fitted dose curve.
Key:
[1] = Nuclear factor erythroid 2-related factor 2/antioxidant responsive element (Nrf2/ARE) small molecule agonists: qHTS cell viability counter screen in human keratinocytes (AID 1919968; active means well fitted curve in the direction sought with a large enough effect in the repeat runs; an effect the other way counts as inactive or inconclusive; further: nearly all actives have a fitted effect of over 55% in size)
Procedure, shortened: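 Cells of the KeratinoSens line were plated at 1,500 per well and left for 5 h before compound transfer from DMSO stocks. After a 23 h incubation (37 C, 5% CO2), CellTiter-Fluor was added. Signal was taken as fluorescence intensity 1 h later.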

[2] = biological target: KiSS-1 receptor (Homo sapiens) (UniProt Q969F8); experiment: Human kisspeptin (KISS1R) small molecule agonists, calcium flux assay in KISS1R-HEK293 cells (AID 1920064; active means well fitted curve in the direction sought with a large enough effect in the repeat runs; an effect the other way counts as inactive or inconclusive)
Chain of KiSS-1 receptor (Homo sapiens) (Q969F8 whole entry, looked up): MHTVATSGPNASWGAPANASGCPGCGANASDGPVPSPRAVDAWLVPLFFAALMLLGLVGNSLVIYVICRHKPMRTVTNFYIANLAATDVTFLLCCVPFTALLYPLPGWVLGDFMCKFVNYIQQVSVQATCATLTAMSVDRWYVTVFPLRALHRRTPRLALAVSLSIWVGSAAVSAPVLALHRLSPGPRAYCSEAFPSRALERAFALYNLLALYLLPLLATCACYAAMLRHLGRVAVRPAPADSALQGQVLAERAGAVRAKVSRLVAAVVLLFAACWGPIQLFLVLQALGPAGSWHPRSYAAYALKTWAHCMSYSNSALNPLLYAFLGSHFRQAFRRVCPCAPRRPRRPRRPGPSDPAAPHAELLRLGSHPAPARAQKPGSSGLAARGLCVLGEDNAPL
Procedure, shortened: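 Cell line: HEK293, stable human KISS1R. Dye loading 1 h at 37 C after 18 h culture. Read: kinetic fluorescence, 480/540 nm, 3 min at 1 s intervals.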

[3] = G protein-coupled receptor (GPCR) small molecule agonists, calcium flux assay: HEK293 wild type cell line counter screen (AID 1920065)
Procedure, shortened: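 Tox21 10K compounds, 15 concentrations each in triplicate, pin-transferred in DMSO onto dye-loaded cells; kinetic read at 480/540 nm for 3 min, 1 s intervals.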

[4] = p53 small molecule agonists, cell-based qHTS assay with human liver microsomes (AID 1963577)
Procedure, shortened: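 Compounds act here after metabolic activation: human liver microsomes and NADPH, both at 0.5 mg/mL final, were co-added to p53RE-bla cells. Incubation ran 16 h at 37 C, followed by LiveBLAzer detection.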

[5] = p53 small molecule agonists, cell-based qHTS assay with human liver microsomes: qHTS cell viability counter screen (AID 1963579); further: nearly all actives have a fitted effect of over 45% in size
Procedure, shortened: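 Cells carrying the p53 response-element beta-lactamase reporter are treated for 16 h at 37 C with test compounds in the presence of human liver microsomes and NADPH (both 0.5 mg/mL final); ATP-based CellTiter-Glo luminescence then reports viability.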

[6] = p53 small molecule agonists, cell-based qHTS assay with rat liver microsomes: qHTS cell viability counter screen (AID 1963580); further: nearly all actives have a fitted effect of over 45% in size
Procedure, shortened: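 Cytotoxicity counter screen: intracellular ATP read by CellTiter-Glo luminescence in the p53 reporter wells. HCT-116 p53RE-bla cells were treated for 16 h at 37 C alongside rat liver microsomes and NADPH, each 0.5 mg/mL final.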

[7] = p53 small molecule agonists, cell-based qHTS assay (AID 1963582; active means well fitted activation curve with a large enough effect in the signal ratio in the repeat runs, not every such curve was filed as active; the % refers to the signal ratio)
Procedure, shortened: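 16 h compound exposure (37 C) of p53 response element–bla cells, preceded by 5 h recovery at 37 C/5% CO2; read-out via LiveBLAzer B/G FRET substrate, 2 h RT, fluorescence intensity.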

[8] = biological target: 5-hydroxytryptamine receptor 2A (Homo sapiens) (UniProt P28223); experiment: 5-hydroxytryptamine receptor 2A (HTR2A) small molecule agonists, cell-based qHTS assay (AID 1963587); further: nearly all actives have a fitted effect of over 30% in size
Chain of 5-hydroxytryptamine receptor 2A (Homo sapiens) (P28223 whole entry, looked up): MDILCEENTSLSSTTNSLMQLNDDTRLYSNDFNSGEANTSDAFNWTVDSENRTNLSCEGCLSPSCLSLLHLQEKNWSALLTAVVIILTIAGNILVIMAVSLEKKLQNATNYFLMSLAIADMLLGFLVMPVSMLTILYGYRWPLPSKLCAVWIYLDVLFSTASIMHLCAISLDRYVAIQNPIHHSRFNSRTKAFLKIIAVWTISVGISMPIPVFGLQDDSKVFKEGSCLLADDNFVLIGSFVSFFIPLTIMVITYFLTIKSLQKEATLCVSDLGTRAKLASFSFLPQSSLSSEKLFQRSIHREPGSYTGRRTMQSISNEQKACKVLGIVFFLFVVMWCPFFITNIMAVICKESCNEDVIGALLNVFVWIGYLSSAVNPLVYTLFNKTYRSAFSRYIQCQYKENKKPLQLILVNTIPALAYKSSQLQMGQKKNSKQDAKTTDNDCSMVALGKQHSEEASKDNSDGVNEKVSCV
Procedure, shortened: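 Kinetic calcium-flux fluorescence (2 min, 1 sec intervals) after compound addition in agonist mode. HTR2A-CHO cells were cultured 18 h, then dye-loaded 1 h at 37 C.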

[9] = biological target: Muscarinic acetylcholine receptor M1 (Homo sapiens) (UniProt P11229); experiment: Cholinergic receptor muscarinic 1 (CHRM1) small molecule antagonists, cell-based qHTS assay (AID 1963588); further: nearly all actives have a fitted effect of over 40% in size
Chain of Muscarinic acetylcholine receptor M1 (Homo sapiens) (P11229 whole entry, looked up): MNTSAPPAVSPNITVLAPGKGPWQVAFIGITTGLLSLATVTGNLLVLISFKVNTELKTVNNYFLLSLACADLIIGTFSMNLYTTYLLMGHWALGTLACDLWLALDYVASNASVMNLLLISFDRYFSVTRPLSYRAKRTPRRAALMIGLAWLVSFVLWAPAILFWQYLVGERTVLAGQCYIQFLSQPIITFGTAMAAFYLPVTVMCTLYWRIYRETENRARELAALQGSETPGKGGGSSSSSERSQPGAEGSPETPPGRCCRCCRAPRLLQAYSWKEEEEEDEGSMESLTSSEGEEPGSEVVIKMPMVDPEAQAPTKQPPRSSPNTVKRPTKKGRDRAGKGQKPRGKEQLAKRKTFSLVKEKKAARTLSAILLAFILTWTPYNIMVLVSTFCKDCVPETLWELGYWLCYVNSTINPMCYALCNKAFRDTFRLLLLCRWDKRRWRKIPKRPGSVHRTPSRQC
Procedure, shortened: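 Compounds were tested at 15 concentrations in three independent runs. Dye-loaded CHRM1-CHO cells were exposed 5 min at room temperature before stimulation by acetylcholine added at 50nM. Intracellular calcium was read kinetically on FDSS for 3 min.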

[10] = biological target: Muscarinic acetylcholine receptor M1 (Homo sapiens) (UniProt P11229); experiment: Cholinergic receptor muscarinic 1 (CHRM1) small molecule agonists, cell-based qHTS assay (AID 1963589); further: nearly all actives have a fitted effect of over 35% in size
Procedure, shortened: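 Homogeneous fluorescence calcium flux, agonist mode. Human M1-expressing CHO cells; compound dosed at 15 concentrations, three independent runs; signal sampled every 1 sec.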

[11] = cAMP Responsive Elements (CRE) small molecule agonists, cell-based qHTS assay (AID 1963590)
Procedure, shortened: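 HEK 293T cells stably bearing CRE-bla were plated at 2,000 cells per well and rested 18 h. Compounds, positive controls or DMSO were added for 3 h at 37 C. LiveBLAzer B/G substrate was then loaded for 2 h at room temperature.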

[12] = cAMP Responsive Elements (CRE) small molecule antagonists, cell-based qHTS assay (AID 1963591; active means well fitted inhibition curve with a large enough effect in the signal ratio in the repeat runs, not every such curve was filed as active; the % refers to the signal ratio)
Procedure, shortened: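 First, CRE-bla HEK293T cells settled 18 h at 37 C. Next, compound and 0.25 uM final NKH477 were applied for 3 h. Last, LiveBLAzer B/G substrate was loaded for 2 h at room temperature.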

[13] = biological target: Beta-2 adrenergic receptor (Homo sapiens) (UniProt P07550); experiment: Adrenergic beta2 receptor (ADRB2) small molecule antagonists, cell-based qHTS assay (AID 1963592); further: series mostly up to about 92 µM; nearly all actives have a fitted effect of over 50% in size
Chain of Beta-2 adrenergic receptor (Homo sapiens) (P07550 whole entry, looked up): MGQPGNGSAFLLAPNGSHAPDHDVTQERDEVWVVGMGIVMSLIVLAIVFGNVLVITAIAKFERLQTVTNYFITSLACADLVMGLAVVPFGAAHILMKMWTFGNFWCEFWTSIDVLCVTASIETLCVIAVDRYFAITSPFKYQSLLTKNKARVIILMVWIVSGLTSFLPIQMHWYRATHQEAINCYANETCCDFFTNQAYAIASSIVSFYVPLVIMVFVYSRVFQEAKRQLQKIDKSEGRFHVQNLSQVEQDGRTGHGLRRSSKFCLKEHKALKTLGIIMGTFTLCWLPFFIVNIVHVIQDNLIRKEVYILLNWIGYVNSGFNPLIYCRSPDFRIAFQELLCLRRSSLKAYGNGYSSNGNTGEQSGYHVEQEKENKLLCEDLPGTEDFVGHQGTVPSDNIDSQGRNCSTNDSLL
Procedure, shortened: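 Assay format: CHO-ADRB2 cells, 18-20hr seeding at 37C/5% CO2, then compound plus 1nM isoproterenol agonist mix for 0.5hr RT. Homogeneous time-resolved fluorescence cAMP detection after 1hr, expressed as 665/615 nm ratio.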

[14] = biological target: D(2) dopamine receptor (Homo sapiens) (UniProt P14416); experiment: Dopamine D2 receptor (DRD2) small molecule agonists, cell-based qHTS assay (AID 1963594); further: nearly all actives have a fitted effect of over 35% in size
Chain of D(2) dopamine receptor (Homo sapiens) (P14416 whole entry, looked up): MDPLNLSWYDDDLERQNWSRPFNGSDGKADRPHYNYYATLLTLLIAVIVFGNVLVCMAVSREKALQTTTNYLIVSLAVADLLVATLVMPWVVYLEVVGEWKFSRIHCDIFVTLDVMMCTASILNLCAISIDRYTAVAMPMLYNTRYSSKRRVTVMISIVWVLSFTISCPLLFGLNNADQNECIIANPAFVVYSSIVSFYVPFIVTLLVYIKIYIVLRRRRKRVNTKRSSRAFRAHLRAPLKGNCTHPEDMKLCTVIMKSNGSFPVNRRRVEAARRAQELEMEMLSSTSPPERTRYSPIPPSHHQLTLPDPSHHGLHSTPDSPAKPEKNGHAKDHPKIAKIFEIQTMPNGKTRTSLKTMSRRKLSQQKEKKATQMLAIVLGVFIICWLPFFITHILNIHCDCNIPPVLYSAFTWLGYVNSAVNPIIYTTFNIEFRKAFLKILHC
Procedure, shortened: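 cAMP accumulation in DRD2-HEK293 cells measured by HTRF after 1 h detection; compounds added 10 min before NKH477 (200nM […]) forskolin-analogue stimulation, 30 min at room temperature, with Ro20-1724 present at 0.1 mM final.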

[15] = biological target: D(2) dopamine receptor (Homo sapiens) (UniProt P14416); experiment: Dopamine D2 receptor (DRD2) small molecule antagonists, cell-based qHTS assay (AID 1963595; active means well fitted inhibition curve with a large enough effect in the signal ratio in the repeat runs, with a control signal flat; the % refers to the signal ratio)
Procedure, shortened: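 In this cell-based antagonist screen, compounds act for 10 min at room temperature before a 30 min challenge with 12 nM quinpirole and 200 nM NKH477. cAMP is quantified by HTRF competition in DRD2-HEK293 cells containing 0.1 mM Ro20-1724.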

[16] = p53 small molecule agonists, cell-based qHTS assay with rat liver microsomes (AID 1963578); further: potency means the concentration at half of the fitted maximal effect
Procedure, shortened: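 Read-out is beta-lactamase reporter fluorescence (LiveBLAzer, 2 h, room temperature, dark) in p53RE-bla cells treated 16 h at 37 C with compound, rat liver microsomes and NADPH, both 0.5 mg/mL final.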

[17] = p53 small molecule agonists, cell-based qHTS assay: qHTS cell viability counter screen (AID 1963581); further: nearly all actives have a fitted effect of over 45% in size
Procedure, shortened: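 ATP content measured by luminescence in HCT-116 p53RE-bla cells treated 16 h at 37 C, same wells as the reporter screen.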

[18] = biological target: 5-hydroxytryptamine receptor 2A (Homo sapiens) (UniProt P28223); experiment: 5-hydroxytryptamine receptor 2A (HTR2A) small molecule antagonists, cell-based qHTS assay (AID 1963586); further: nearly all actives have a fitted effect of over 45% in size
Procedure, shortened: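 CHO cells stably expressing human HTR2A were plated for 18 h at 37 C, then loaded with calcium dye for 1 h. Compounds were preincubated 5 min at room temperature before DOI (4 nM solution) was added. Kinetic fluorescence was read for 3 min.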

[19] = biological target: Beta-2 adrenergic receptor (Homo sapiens) (UniProt P07550); experiment: Adrenergic beta2 receptor (ADRB2) small molecule agonists, cell-based qHTS assay (AID 1963593);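 further: CHO cells stably overexpressing human ADRB2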
Procedure, shortened: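 CHO cells stably over-expressing ADRB2 were plated overnight at 37C, then dosed with compounds plus a stimulation mix containing 100uM IBMX and 25uM Ro-20-1724 for 0.5hr at room temperature. cAMP was measured by HTRF competition, 1hr.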

[20] = biological target: Gonadotropin-releasing hormone receptor (Homo sapiens) (UniProt P30968); experiment: Human gonadotropin-releasing hormone receptor (GnRHR) small molecule agonists, calcium flux assay in GnRHR-HEK293 cells (AID 1920063); further: nearly all actives have a fitted effect of over 35% in size
Chain of Gonadotropin-releasing hormone receptor (Homo sapiens) (P30968 whole entry, looked up): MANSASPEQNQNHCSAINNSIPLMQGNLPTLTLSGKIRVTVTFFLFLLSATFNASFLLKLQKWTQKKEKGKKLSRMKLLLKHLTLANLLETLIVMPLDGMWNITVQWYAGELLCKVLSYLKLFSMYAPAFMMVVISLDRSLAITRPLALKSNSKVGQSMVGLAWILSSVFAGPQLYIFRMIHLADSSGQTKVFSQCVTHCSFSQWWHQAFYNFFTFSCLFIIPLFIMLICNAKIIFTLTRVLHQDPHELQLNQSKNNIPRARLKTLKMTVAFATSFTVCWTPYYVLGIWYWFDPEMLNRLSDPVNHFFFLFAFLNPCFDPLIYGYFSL
Procedure, shortened: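 Compounds dissolved in DMSO are pin-transferred onto dye-loaded GnRHR-HEK293 cells, which were seeded 18 h before at 37 C/5% CO2. Calcium signal is read as fluorescence intensity at 1 s intervals for 3 min.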

SMILES | Potency [1] | outcome [2] | outcome [3] | Potency [4] | Potency [5] | Potency [6] | Potency [7] | Potency [8] | Potency [9] | Potency [10] | Potency [11] | Potency [12] | Potency [13] | Potency [14] | Potency [15] | Potency [16] | Potency [17] | Potency [18] | Potency [19] | Potency [20]
CN(C)CCN(C)CCN(C)C | inactive | inactive | inactive | inactive | inactive | inactive | inactive | inactive | inactive | inactive | inactive | inactive | inactive | inactive | inactive | – | – | – | – | –
CC(C)(C)c1ccccc1 | inactive | inactive | inactive | inactive | – | – | inactive | inactive | inactive | inactive | inactive | inactive | inactive | inactive | inactive | inactive | inactive | inactive | – | –
CCCCCCCCCCCCCCBr | inactive | inactive | inactive | inactive | – | – | inactive | inactive | inactive | inactive | inactive | inactive | inactive | inactive | inactive | inactive | – | – | inactive | –
C[C@@H]1O[C@@H](O[C@@H]2[C@@H](O)[C@H](OCCc3ccc(O)c(O)c3)O[C@H](CO[C@@H]3O[C@H](CO)[C@@H](O)[C@H](O)[C@H]3O)[C@H]2OC(=O)/C=C/c2ccc(O)c(O)c2)[C@H](O)[C@H](O)[C@H]1O | inactive | inactive | inactive | inactive | inactive | – | inactive | inactive | inactive | inactive | inactive | inactive | – | – | inactive | inactive | inactive | – | – | –
CC(C)(C)c1n[nH]c(=S)n(N)c1=O | inactive | inactive | inactive | inactive | inactive | – | inactive | – | inactive | inactive | inactive | – | inactive | inactive | inactive | inactive | inactive | inactive | inactive | –
CC(C)=CC(=O)C=C(C)C | inactive | inactive | inactive | – | inactive | inactive | inactive | inactive | – | inactive | inactive | inactive | inactive | inactive | – | – | inactive | – | inactive | –
O=C(c1ccco1)N1CCNCC1 | inactive | inactive | – | inactive | inactive | inactive | inactive | – | inactive | inactive | inactive | inactive | inactive | inactive | inactive | inactive | inactive | – | inactive | –
NC(=O)C(=O)N/N=C/c1ccc([N+](=O)[O-])o1 | inactive | inactive | inactive | inactive | inactive | – | inactive | inactive | inactive | inactive | inactive | inactive | – | – | inactive | inactive | – | inactive | inactive | –
Oc1ccc(C(O)CNCCCCCCNCC(O)c2ccc(O)c(O)c2)cc1O (configuration not stated) | inactive | inactive | inactive | inactive | – | inactive | inactive | inactive | inactive | – | – | inactive | inactive | – | – | inactive | inactive | inactive | – | –
C=C(C)C(=O)OCC(C)(C)COC(=O)C(=C)C | inactive | inactive | inactive | inactive | – | inactive | inactive | inactive | inactive | inactive | inactive | – | inactive | inactive | – | inactive | inactive | inactive | – | –
CCN(CC)CCNC(=O)COc1ccc(Cl)cc1 | inactive | inactive | inactive | inactive | – | inactive | inactive | inactive | inactive | inactive | inactive | inactive | inactive | inactive | inactive | inactive | inactive | – | inactive | –
CC1(C)OC[C@@H](COC(=O)CCc2ccc(OC[C@@H](O)CNCCNC(=O)N3CCOCC3)cc2)O1 | inactive | inactive | inactive | – | inactive | inactive | inactive | inactive | inactive | inactive | inactive | inactive | – | inactive | inactive | inactive | inactive | inactive | – | –
Cc1ccccc1CCO | inactive | inactive | inactive | inactive | inactive | inactive | inactive | inactive | – | inactive | inactive | inactive | – | inactive | inactive | inactive | inactive | inactive | inactive | inactive
Cc1c(C)n(CCN(C)C)c2ccc(C(=O)OCCN(C)C)cc12 | inactive | inactive | inactive | inactive | inactive | inactive | inactive | inactive | – | inactive | inactive | – | inactive | inactive | inactive | inactive | inactive | inactive | inactive | inactive
CCOC(=O)c1c(N)sc2c1CCN(Cc1ccccc1)C2 | inactive | inactive | inactive | inactive | inactive | inactive | inactive | inactive | inactive | inactive | inactive | – | inactive | inactive | inactive | 15.8 µM (active) | inactive | inactive | inactive | inactive
CO[C@H]1O[C@H](CO)[C@@H](O)[C@H](O)[C@H]1O | inactive | inactive | inactive | inactive | inactive | inactive | inactive | inactive | inactive | inactive | inactive | inactive | inactive | inactive | inactive | inactive | inactive | – | inactive | inactive
CCCC(=O)O[C@]1(C(=O)CC)CC[C@H]2[C@@H]3CCC4=CC(=O)CC[C@]4(C)[C@H]3[C@@H](O)C[C@@]21C | inactive | inactive | inactive | inactive | inactive | inactive | inactive | inactive | inactive | inactive | – | – | – | inactive | inactive | inactive | inactive | inactive | – | inactive
